Shiga inhibitor = Shiga toxin inhibition. inhibition, % at 38.7 µM. Vero cells, Shiga toxin protein synthesis inhibition reporter. 290,000 tested, 9.2% active. AID 2315; in the data active = inhibition mostly above about 28%, no sharp cut-off; inactive = mostly below about 43%
Pf growth 96h = P. falciparum growth inhibition at 96 hour, primary screen for plastid delayed-death inhibitors; 320,000 tested, 6.9% active; Potency, µM (series often up to 28.7 µM), usual class: inhibitors; AID 504834; P. falciparum luciferase reporter growth, 96 h
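Erythrocytes infected with luciferase-expressing P. falciparum were dispensed at 2% hematocrit and 0.05% parasitemia (final), then incubated with compounds 96 hours at 37 C in 5% CO2. Luminescence after detection reagent addition reported growth.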
AMA1 RON2 block = inhibitors of Plasmodium falciparum AMA1-RON2 interaction; Potency, µM (doses to about 58.2 µM), most hits filed as inhibitors; 360,000 tested, 0.2% active; AlphaScreen AMA1-biotinylated RON2 peptide binding; also: nearly all actives have a fitted effect of over 45% in size
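AMA1 (3D7) with his tag at 25 nM final met compounds first, then biotinylated RON2 peptide at 25 nM; detection used donor plus acceptor beads, 10 µg/mL apiece, read by AlphaScreen after 30 min at room temperature.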
HCV inhibitor = inhibitors of hepatitis C virus infection. Potency, µM (titrated, usually from 41.8 µM), usual class: inhibitors. AID 651820. 340,000 tested, 3.4% active. Huh7.5.1 HCVcc-Cre infection, luciferase reporter, 44 h
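Luciferase read-out (15 sec integration) after a 15 min room-temperature substrate step quantifies HCVcc-Cre infection. Cells, 1,000 per well, had compound added 4 h post-plating, then virus at ~0.5 moi, and were cultured 44 h.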
CHX counter = counter-screen for Shiga toxin inhibitors: cycloheximide protein synthesis inhibition | cell reporter, cycloheximide protein synthesis inhibition counterscreen | max response, % | 300,000 tested, 12% active | AID 2314; in the data active = max response mostly above about 13%, no sharp cut-off; inactive = mostly below about 14%; also: read at 38.3 µM for the half of the compounds with a filed dose
Pf growth 48h = inhibits P. falciparum growth in the first generation, 48 h. 310,000 tested, 5.9% active. AID 504832. P. falciparum luciferase growth in erythrocytes, 48 h. Potency, µM (series often up to 28.7 µM), most hits filed as inhibitors
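Compounds are pin-transferred into medium, infected erythrocytes (2% hematocrit, 0.1% parasitemia final) are added, and plates sit one parasite generation at 37 C in 5% CO2. Detection reagent is then added and luminescence measured.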
Hits are given with their value; 0 = inactive; ? = inconclusive; - = no result shown; + = active, no number; [ ] = remark or other dose. Compounds with a hit are over-represented: about 21% of the library has one in this group of screens. Unless noted, calls follow the shape of the dose curve; as a rule, active = well fitted curve in the direction sought with a large enough effect; inconclusive = small, poorly fitted or top-dose-only effect, or another doubt; inactive = no such curve, though single readings can be large; an effect the other way counts as inactive or inconclusive.

SMILES	Shiga inhibitor	Pf growth 96h	AMA1 RON2 block	HCV inhibitor	CHX counter	Pf growth 48h
COc1ccc(/C=N/Nc2nncc3ccccc23)cc1	0	0	0	?	25	0
Cc1ccc2nc(-c3cccc(NC(=O)c4ccco4)c3)[nH]c2c1	43.0	-	0	0	50.1	?
CC(C)NC(=O)c1cc(-c2ccc(F)cc2OC(C)C)n[nH]1	-	-	0	-	-	-
COc1cccc(C(=S)N2CCOCC2)c1OS(=O)(=O)c1ccc(Cl)cc1	0	0	0	0	0	0
Cc1ccc(OC(=O)c2ccncc2)c(C)c1	-	0	0	0	0	0
CC/C(=C\C(=O)c1cccnc1)Nc1ccc(C)c(C)c1	51.6	?	0	0	17.0	?
CC(OC(=O)c1ccc(O)cc1)C(=O)Nc1nc(-c2ccccc2)cs1 (configuration not stated)	-	?	0	?	-	6.6µM
CC(=O)c1ccc(N2CCC(C)CC2)c(F)c1	0	0	0	0	29	0
Cc1ccc2cccc(OCc3cccc([N+](=O)[O-])c3)c2n1	0	?	0	?	0	0
COc1cc(/C=C(\C(=O)O)c2ccc(S(=O)(=O)N3CCCC3)s2)ccc1OCCC(C)C	-	-	0	0	-	-
CC(C)Cc1nc(N2CCOCC2)c(C#N)c2c1COC(C)(C)C2	0	-	0	?	0	10µM
COc1ccc(-n2cc(C(=O)c3ccc4ccccc4c3O)cn2)cc1	0	?	0	0	0	0
CCN(CC)C(=O)c1ccc(Nc2nnc(-c3ccc(O)cc3)c3ccccc23)cc1	0	0	0	?	0	?
CC(=O)Nc1ccccc1-c1nnn(CC(=O)Nc2ccc3c(c2)OCCO3)n1	0	0	0	0	24	0
CCC(C(=O)O/N=C(\N)c1cccc(C)c1)c1ccccc1 (configuration not stated)	0	0	0	0	23.8	-
O=S(=O)(c1cccs1)N1CCN(c2ncccn2)CC1	0	0	0	0	0	0
CCOc1ccc(NC(=O)CCn2c(=O)[nH]c3ccsc3c2=O)cc1	0	7.4µM	0	0	0	-
Cc1ccc(N(CC(=O)NCCSc2ccccn2)S(=O)(=O)c2ccc(F)cc2)cc1	0	?	0	0	0	?
CCOc1ccccc1-n1c(N)c(C(N)=O)sc1=S	0	1.7µM	0	0	0	0
CCOCC(=O)Nc1ccc2c(c1)OCCO2	68	0	0	0	42	0
CC(C)CN1CCCC(N2CCN(c3cccc(Cl)c3)CC2)C1 (configuration not stated)	0	?	0	0	0	0
O=S(=O)(N/N=C\c1ccc2c(c1)OCO2)c1ccccc1	0	0	0	0	0	0
CCC1C(=O)N=C(SCC(=O)NC2CCCCC2)NC1=O (configuration not stated)	0	0	0	0	0	0
CC1C(=O)NN=C1C(=O)N/N=C\c1ccc(O)cc1O (configuration not stated)	0	0	0	0	24.0	?
COc1cc(OC)cc(C(=O)NC2CC(C)(C)NC(C)(C)C2)c1	0	0	0	0	0	?
SMILES	Shiga inhibitor	Pf growth 96h	AMA1 RON2 block	HCV inhibitor	CHX counter	Pf growth 48h
O=C(Nc1ccc2oc(-c3ccccc3F)nc2c1)c1ccc([N+](=O)[O-])o1	0	0	0	0	0	?
O=C(Nc1ccn(CCCNCc2ccc3c(c2)OCO3)c(=O)n1)OCc1ccccc1	-	-	0	10µM	-	-
COc1ccc(-c2nc3cc(NC(=S)NC(=O)Cc4ccccc4)ccc3o2)cc1	0	0	0[11.6 µM]	0	34.6	0
CN1c2c(nc(N)[nH]c2=O)NCC1CNc1ccc(C(=O)NC(CCC(=O)O)C(=O)O)cc1 (configuration not stated)	-	0	-	-	-	0
CN(C)CCCN(C(=O)c1ccc2c(c1)CCCC2)c1nc2cc3c(cc2s1)OCO3	0	2.3µM	0	?	0	12µM
C[C@@]12C(=O)N(c3cccc(F)c3)C(=O)N1[C@H](c1ccc(F)cc1)[C@@H]1C(=O)N(C3CCCCC3)C(=O)[C@@H]12	0	0	0	0	0	?
COc1ccc(CN(C)C(=O)c2ccc(NS(=O)(=O)c3ccc(F)cc3)cc2)c(OC)c1OC	0	?	0	0	0	?
C/C(=N\Nc1nc2ccccc2[nH]1)c1ccc2c(c1)OCCO2	52.7	?	0	?	35.7	3.7µM
CC(C)c1ccc(NC(=O)CSc2nc3ncccc3[nH]2)cc1	0	0	0	?	19	0
